Measured values as given in PubChem BioAssay (NCI).
This is part of a sample that, as a whole, favours compounds with a hit. Of some 83,000 tested, about 20% had one in any assay.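 Negative percent growth values reflect cell death: -40 means 40% of the cells present at the start died, and -100 means all died.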 Calls of active or inactive are those of the source. How the source made its calls: active means growth percent below 10; inactive means the rest.

What was measured:
Test in all cases: NCI-60 one-dose screen, 48 h (100 = growth as untreated, 0 = no growth, -100 = all killed)
Conditions in all cases: 10 µM unless noted
HCT-15 colon = test system: HCT-15 colon
HT29 colon = test system: HT29 colon
SNB-75 CNS = test system: SNB-75 CNS
SNB-19 CNS = test system: SNB-19 CNS
U251 CNS = test system: U251 CNS
PC-3 prostate = test system: PC-3 prostate
SK-MEL-5 melanoma = test system: SK-MEL-5 melanoma
UACC-62 melanoma = test system: UACC-62 melanoma
LOX IMVI melanoma = test system: LOX IMVI melanoma
SK-MEL-28 melanoma = test system: SK-MEL-28 melanoma

Measured: growth

O=S(=O)(Nc1ccccc1Cl)c1ccc(-c2cnc(C3CC3)o2)cc1
active: SNB-75 CNS -13.4%
inactive: HCT-15 colon 24.4% | HT29 colon 12.5% | SNB-19 CNS 39.2% | U251 CNS 25% | PC-3 prostate 19.6% | SK-MEL-5 melanoma 17.3% | UACC-62 melanoma 40.2% | LOX IMVI melanoma 44.5% | SK-MEL-28 melanoma 59.3%

COc1cc(Cn2cc(F)c(=O)[nH]c2=O)cc(OC)c1
inactive: HCT-15 colon 103% [50 µM] | HT29 colon 110% [50 µM] | SNB-75 CNS 91.2% [50 µM] | SNB-19 CNS 101% [50 µM] | U251 CNS 106% [50 µM] | PC-3 prostate 101% [50 µM] | SK-MEL-5 melanoma 103% [50 µM] | UACC-62 melanoma 97.5% [50 µM] | LOX IMVI melanoma 86.2% [50 µM] | SK-MEL-28 melanoma 109% [50 µM]

C=C(C)COC(=O)c1ccccc1C(=O)OCC1(C)CO1 (stereo not given)
inactive: HCT-15 colon 107% | HT29 colon 107% | SNB-75 CNS 92.9% | SNB-19 CNS 101% | U251 CNS 102% | PC-3 prostate 104% | SK-MEL-5 melanoma 105% | UACC-62 melanoma 92.8% | LOX IMVI melanoma 84.5% | SK-MEL-28 melanoma 117%

Clc1ccc(Nc2nc(Nc3ccccc3)nc(Nc3ccc(-c4cc(-c5ccc(Cl)cc5)on4)cc3)n2)cc1
active: HT29 colon -2.96%
inactive: HCT-15 colon 43.1% | SNB-75 CNS 16.6% | SNB-19 CNS 76.7% | U251 CNS 48.5% | PC-3 prostate 46.1% | SK-MEL-5 melanoma 86% | UACC-62 melanoma 53.3% | LOX IMVI melanoma 32.5% | SK-MEL-28 melanoma 77.7%

COc1cccc(C2C3=C(COC3=O)N(CCO)c3cc4c(cc32)OCO4)c1 (stereo not given)
inactive: HCT-15 colon 18.2% | SNB-19 CNS 25.6% | U251 CNS 18.2% | PC-3 prostate 32.4% | SK-MEL-5 melanoma 30.8% | UACC-62 melanoma 18.3% | LOX IMVI melanoma 53.8% | SK-MEL-28 melanoma 50.5%
active: HT29 colon 0.226% | SNB-75 CNS -19.9%

Fc1ccccc1Nc1ccc2nnc(-c3ccncc3)n2n1
inactive: HCT-15 colon 95.6% | HT29 colon 103% | SNB-75 CNS 101% | SNB-19 CNS 100% | U251 CNS 101% | PC-3 prostate 101% | SK-MEL-5 melanoma 103% | UACC-62 melanoma 107% | LOX IMVI melanoma 95.6% | SK-MEL-28 melanoma 112%

CCOC(=O)c1cn2c3c(cc(F)cc3c1=O)C(CC)c1ccccc1C2 (stereo not given)
inactive: HCT-15 colon 57.8% | HT29 colon 95.9% | SNB-75 CNS 92.3% | SNB-19 CNS 103% | U251 CNS 83.8% | PC-3 prostate 81.6% | SK-MEL-5 melanoma 63.7% | UACC-62 melanoma 105% | LOX IMVI melanoma 84.9% | SK-MEL-28 melanoma 98.9%

COC(=O)c1c2c(c(C)[n+]([O-])c1C)C(=O)C=C(NCc1cccc(Cl)c1)C2=O
active: HCT-15 colon -66.9% | HT29 colon 3.61% | SNB-75 CNS -95.4% | SNB-19 CNS -53.4% | U251 CNS -20.7% | PC-3 prostate -1.7% | SK-MEL-5 melanoma -97.1% | UACC-62 melanoma -68% | LOX IMVI melanoma -57.5% | SK-MEL-28 melanoma -1.27%

O=[N+]([O-])c1ccc(O)c2ncccc12
inactive: HCT-15 colon 31.5% | HT29 colon 81% | SNB-75 CNS 84.1% | SNB-19 CNS 37.9% | U251 CNS 34.2% | PC-3 prostate 37.9% | SK-MEL-5 melanoma 56.4% | UACC-62 melanoma 29.1% | LOX IMVI melanoma 46.8% | SK-MEL-28 melanoma 81.7%

COc1cc(-c2nc(SC(C)C)nc(Nc3cccc(C)c3)c2C#N)cc(OC)c1OC
inactive: HCT-15 colon 103% | HT29 colon 98.7% | SNB-75 CNS 109% | SNB-19 CNS 103% | U251 CNS 106% | PC-3 prostate 98.6% | SK-MEL-5 melanoma 102% | UACC-62 melanoma 95.2% | LOX IMVI melanoma 97.2% | SK-MEL-28 melanoma 107%

CCCCCCCC/C=C\CCCCCCCCOc1cccc(CC(=O)NCC[N+]2(C)CCCC2)c1
inactive: HCT-15 colon 98.7% | HT29 colon 38.5% | SNB-75 CNS 53.3% | SNB-19 CNS 62.6% | U251 CNS 53.5% | PC-3 prostate 36.3% | SK-MEL-5 melanoma 94.1% | UACC-62 melanoma 71.7% | LOX IMVI melanoma 87% | SK-MEL-28 melanoma 98.6%

c1ccc(-c2n(Cc3ccc4ccccc4c3)c3ccccc3[n+]2Cc2ccc3ccccc3c2)cc1
active: HCT-15 colon -31.9% | HT29 colon -68.1% | SNB-75 CNS -43.9% | SNB-19 CNS -16.4% | U251 CNS -73.3% | PC-3 prostate -30.5% | SK-MEL-5 melanoma -98.1% | UACC-62 melanoma -82.9% | LOX IMVI melanoma -97.3% | SK-MEL-28 melanoma -43.7%

COc1cc(/C=N/NC(=O)c2cnn3c2NC(c2ccccc2)C3)ccc1OC1CCCC1 (stereo not given)
active: SNB-75 CNS -13.7%
inactive: HCT-15 colon 24.6% | HT29 colon 11.8% | SNB-19 CNS 39.1% | U251 CNS 33% | PC-3 prostate 10.1% | SK-MEL-5 melanoma 25.6% | UACC-62 melanoma 23.8% | LOX IMVI melanoma 21.7% | SK-MEL-28 melanoma 40.3%

CN1CCN(CCCn2c3c(sc4ncccc43)c(=O)n3nnc(-c4ccccc4)c23)CC1
active: HCT-15 colon -40.1% | HT29 colon -46.2% | SNB-19 CNS 5.98% | U251 CNS -80.8% | PC-3 prostate -3.82% | SK-MEL-5 melanoma -98% | LOX IMVI melanoma -96%
inactive: SNB-75 CNS 73.8% | UACC-62 melanoma 91% | SK-MEL-28 melanoma 111%

Cc1ccc(S(=O)(=O)N2C/C(=C\c3cc(F)cc(F)c3)C(=O)/C(=C/c3cc(F)cc(F)c3)C2)cc1
active: HCT-15 colon -31.6% | HT29 colon -48.7% | SNB-75 CNS -41.6% | SNB-19 CNS -61.7% | U251 CNS -97.9% | PC-3 prostate -60.3% | SK-MEL-5 melanoma -59.6% | UACC-62 melanoma -91.1% | LOX IMVI melanoma -94.5% | SK-MEL-28 melanoma -80.1%

O=C(N/N=C/c1ccc(OC(F)F)c(OC2CCCC2)c1)c1cnn2c1NC(c1ccccc1)C2 (stereo not given)
inactive: HCT-15 colon 51.1% | HT29 colon 81.7% | SNB-75 CNS 57.6% | SNB-19 CNS 79.9% | U251 CNS 82.1% | PC-3 prostate 61.7% | SK-MEL-5 melanoma 70.9% | UACC-62 melanoma 71.2% | LOX IMVI melanoma 68.1% | SK-MEL-28 melanoma 88.7%

O=C(CCc1nnc2sc(-c3ccccc3)nn12)c1nc2ccccc2[nH]1
inactive: HCT-15 colon 98.5% | HT29 colon 62.1% | SNB-75 CNS 83.9% | SNB-19 CNS 104% | U251 CNS 88.7% | PC-3 prostate 85.7% | SK-MEL-5 melanoma 92.4% | UACC-62 melanoma 102% | LOX IMVI melanoma 88.3% | SK-MEL-28 melanoma 103%

COC(=O)[C@@]12CC[C@@H](C)[C@]3(C[C@@H](c4ccoc4)OC3=O)[C@H]1CC[C@@H]1O[C@@]12C
inactive: HCT-15 colon 101% | HT29 colon 107% | SNB-75 CNS 86% | SNB-19 CNS 102% | U251 CNS 105% | PC-3 prostate 95.2% | SK-MEL-5 melanoma 98.9% | UACC-62 melanoma 95.1% | LOX IMVI melanoma 99.3% | SK-MEL-28 melanoma 103%

Cc1ccccc1-c1cc(-c2ccc(Br)s2)[nH]c(=O)c1C#N
inactive: HCT-15 colon 98.7% | HT29 colon 112% | SNB-75 CNS 92.3% | SNB-19 CNS 103% | U251 CNS 106% | PC-3 prostate 98.9% | SK-MEL-5 melanoma 93.1% | UACC-62 melanoma 92.3% | LOX IMVI melanoma 94.2% | SK-MEL-28 melanoma 108%

CCN(c1ccc(C(=O)N2CCN(c3ccccc3)CC2)cc1)S(C)(=O)=O
inactive: HCT-15 colon 104% | HT29 colon 97.7% | SNB-75 CNS 64.1% | SNB-19 CNS 100% | U251 CNS 105% | PC-3 prostate 101% | SK-MEL-5 melanoma 99.6% | UACC-62 melanoma 105% | LOX IMVI melanoma 100% | SK-MEL-28 melanoma 108%

O=C(CCc1nnc2sc(/C=C\c3ccccc3)nn12)c1nc2ccccc2[nH]1
inactive: HCT-15 colon 99.6% | HT29 colon 36.8% | SNB-75 CNS 87.9% | SNB-19 CNS 110% | U251 CNS 89.1% | PC-3 prostate 77.1% | SK-MEL-5 melanoma 75.9% | UACC-62 melanoma 103% | LOX IMVI melanoma 75.3% | SK-MEL-28 melanoma 93.3%
